Compound activity from PubChem.
Sampled rows, rich in hits. Any-hit rate of the full collection: about 19%.
IL-1B inflam inh – qHTS for Inhibitors of Inflammasome Signaling: IL-1-beta AlphaLISA Primary Screen | THP-1 LPS/ATP IL-1B secretion, AlphaLISA, 16 h; stronger effect = lower value | activity change, % at 57.5 µM | 4.7% of 360,000 active | AID 743279, 2014; in the data active = activity change below about -50%; inconclusive = mostly about -30% to -49%
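THP-1 cells pretreated 1 hr with compounds (up to 57.5 uM final), then stimulated with LPS (250 ng/mL final) plus ATP (1.25 mM final); secreted IL-1B measured by AlphaLISA after 16 hr, decreased signal indicating inhibition.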
uPA surface inh – qHTS for Inhibitors of Cell Surface uPA Generation | 0.31% of 330,000 active | AID 540303, 2011 | cell surface uPA generation assay, qHTS | Potency, µM (series often up to 38.3 µM), actives largely listed as inhibitors; active = well fitted inhibition curve with a large enough effect; inconclusive = small, poorly fitted or top-dose-only effect; inactive = no such curve, though single readings can be large or run the other way; tested in mouse RAW 264.7 cells; also: nearly all actives have a fitted effect of over 55% in size
HT1080 IDH1KD tx – qHTS for induction of synthetic lethality in tumor cells producing 2HG: qHTS for the HT-1080-IDH1KD cell line. HT-1080 IDH1 knockdown viability, ATP luminescence, 48 h. Potency, µM (titrated, usually from 46.1 µM), usual class: cytotoxic. 2% of 360,000 active
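IDH1KD HT-1080 cells, 750/well, RPMI + 5% FBS; compound pinned after 2 h settling; 48 h, 37 °C; CellTiter-Glo luminescence; % activity normalised to DMSO and no-cell wells; curves fitted, classed by r2 and efficacy.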
DT40 TDP1 no CPT – qHTS for Inhibitors of human tyrosyl-DNA phosphodiesterase 1 (TDP1): qHTS in cells in absence of CPT | 15% of 420,000 active | DT40 Tdp1-/- hTDP1 cells, no CPT, ATP luminescence, 48 h | Potency, µM (highest dose often 46.2 µM), usual class: inhibitors; also: nearly all actives have a fitted effect of over 55% in size
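Growth of hTDP1-complemented DT40 Tdp1-knockout cells is measured by ATP luminescence after at least 48 hr compound exposure at 37 °C, with DMSO substituting for the 20 nM CPT used in the parallel screen.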
HT1080NT lethal – qHTS for induction of synthetic lethality in tumor cells producing 2HG: qHTS for the HT-1080-NT fibrosarcoma cell line. 1.6% of 360,000 active. Potency, µM (series often up to 46.1 µM), hits mostly cytotoxic. HT-1080-NT fibrosarcoma viability, CellTiter-Glo ATP luminescence, 48 h;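 also: NT is the 2HG producing partner of a matched IDH1 knockdown line; nearly all actives have a fitted effect of over 55% in size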
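A 48-hour cytotoxicity screen used HT-1080-NT cells plated 2 hours before compound delivery. ATP-based CellTiter-Glo luminescence measured viability, normalized to DMSO and no-cell controls.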
TDP1 cell CPT – qHTS for Inhibitors of human tyrosyl-DNA phosphodiesterase 1 (TDP1): qHTS in cells in presence of CPT; chicken DT40 Tdp1-/-;hTDP1 cells + 20 nM CPT, ATP luminescence, 48 h; Potency, µM (titrated, usually from 46.2 µM), actives largely listed as inhibitors; 12% of 420,000 active; AID 686979, 2013; also: nearly all actives have a fitted effect of over 55% in size
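Chicken DT40 Tdp1-/- cells stably complemented with human TDP1 were seeded at 400 cells/well in medium containing 20 nM camptothecin, exposed to pin-transferred compounds, and grown at 37 °C for at least 48 hr. Viability was read as ATP luminescence.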
Of the large screens only hits and unclear results are named; the others gave an inactive call. Unless noted, calls follow the shape of the dose curve; as a rule, active = well fitted curve in the direction sought with a large enough effect; inconclusive = small, poorly fitted or top-dose-only effect, or another doubt; inactive = no such curve, though single readings can be large; an effect the other way counts as inactive or inconclusive.

Cc1cc(C)nc(Nc2ccc(O)cc2)n1	none
O=C(CSc1nc(-c2ccco2)cc(C(F)(F)F)n1)Nc1ccc(C(=O)N2CCCCC2)cc1	DT40 TDP1 no CPT 6.5µM, TDP1 cell CPT 7.3µM
CN(C)c1ccc(NC(=O)CCSc2nc(-c3ccco3)cc(C(F)(F)F)n2)cc1	DT40 TDP1 no CPT 18µM, TDP1 cell CPT inconclusive (no result: IL-1B inflam inh, uPA surface inh, HT1080 IDH1KD tx, HT1080NT lethal)
COc1ccc(CNC(=O)c2cc3cccc(O)c3oc2=N)cc1	IL-1B inflam inh inconclusive, TDP1 cell CPT inconclusive
O=C1CCC(=O)O1	IL-1B inflam inh -54
CCCOc1ccc(-c2c(C(=O)N/N=C(\C)c3cccs3)nnn2-c2nonc2N)cc1	none
C/C(=N\NC(=O)c1cc2ccccc2cc1O)c1ccc2c(c1)OCO2	none
CCN(CC)CCC(c1ccc2c(c1)OCO2)c1c(OC)cc(OC)c2ccc(=O)oc12 (stereo not given)	DT40 TDP1 no CPT 18µM, TDP1 cell CPT 13µM
Cc1ccc(-n2ncc3c(Nc4ccc5c(c4)OCCO5)ncnc32)cc1Cl	DT40 TDP1 no CPT 23µM, TDP1 cell CPT inconclusive (no result: IL-1B inflam inh, uPA surface inh, HT1080 IDH1KD tx, HT1080NT lethal)
CCOc1ccc(S(=O)(=O)NCCC(=O)NCC(c2ccc(F)cc2)N2CCOCC2)cc1 (stereo not given)	none
O=C(NCc1ccccn1)c1cc(-c2ccc(-c3ccccc3)cc2)nc2ccccc12	uPA surface inh 1.1µM, HT1080 IDH1KD tx inconclusive, DT40 TDP1 no CPT 8.2µM, HT1080NT lethal inconclusive, TDP1 cell CPT 16µM
O=c1c2cccnc2n(Cc2ccccc2F)c(=O)n1Cc1ccccc1Cl	none (no result: IL-1B inflam inh, uPA surface inh, HT1080 IDH1KD tx, HT1080NT lethal)
Cc1cccc(-n2c(=S)[nH]c3sc4c(c3c2=O)CCc2ccccc2-4)c1	DT40 TDP1 no CPT 6.51µM, TDP1 cell CPT 9.2µM
COc1ccccc1CCNC(=O)CCc1c(C)c2cc3c(C)coc3cc2oc1=O	DT40 TDP1 no CPT inconclusive, TDP1 cell CPT 16µM (no result: IL-1B inflam inh, uPA surface inh, HT1080 IDH1KD tx, HT1080NT lethal)
N#C/C(=C\c1ccccc1O)C(=O)Nc1ccccn1	none
Cc1cc([N+](=O)[O-])ccc1NC(=O)c1cncc(Br)c1	IL-1B inflam inh -67
Cc1oc2cc3oc(=O)c(CCC(=O)NCCCN4CCCC4=O)c(C)c3cc2c1C	DT40 TDP1 no CPT inconclusive, TDP1 cell CPT 15µM
c1ccc(Cn2cc(CSc3ccccc3)nn2)cc1	none
CCN1CCN(c2ncc3c(n2)CCN(Cc2cc(F)cc(F)c2)C3)CC1	DT40 TDP1 no CPT 14.6µM, TDP1 cell CPT 14.6µM (no result: IL-1B inflam inh, uPA surface inh, HT1080 IDH1KD tx, HT1080NT lethal)
Cc1cccc(-n2c(=O)c3c(c4cc(C)ccc4n3C)n(Cc3ccccc3F)c2=O)c1	DT40 TDP1 no CPT inconclusive (no result: IL-1B inflam inh, uPA surface inh, HT1080 IDH1KD tx, HT1080NT lethal)
Cc1coc2c(C)c3oc(=O)c(CCC(=O)NCCCn4ccnc4)c(C)c3cc12	IL-1B inflam inh inconclusive, DT40 TDP1 no CPT inconclusive, TDP1 cell CPT inconclusive
CN(Cc1nc(-c2ccc(Cl)cc2)no1)C(=O)c1ccc2c(c1)OCO2	none
Cc1ccccc1OCC(=O)N/N=C/C=C/c1ccccc1	none
